According to paper PMC12350791:

biological target: ACTR2 (UniProt P61160); experiment: cross-linking mass spectrometry; settings: DSBSO, in cells or nuclear extract, not told apart

Chain of ERH, P84090 (P84090 whole entry): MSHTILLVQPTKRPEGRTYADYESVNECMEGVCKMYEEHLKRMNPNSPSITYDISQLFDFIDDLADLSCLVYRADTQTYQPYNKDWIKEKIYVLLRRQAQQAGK
Chain of DDX39A, O00148 (O00148 whole entry): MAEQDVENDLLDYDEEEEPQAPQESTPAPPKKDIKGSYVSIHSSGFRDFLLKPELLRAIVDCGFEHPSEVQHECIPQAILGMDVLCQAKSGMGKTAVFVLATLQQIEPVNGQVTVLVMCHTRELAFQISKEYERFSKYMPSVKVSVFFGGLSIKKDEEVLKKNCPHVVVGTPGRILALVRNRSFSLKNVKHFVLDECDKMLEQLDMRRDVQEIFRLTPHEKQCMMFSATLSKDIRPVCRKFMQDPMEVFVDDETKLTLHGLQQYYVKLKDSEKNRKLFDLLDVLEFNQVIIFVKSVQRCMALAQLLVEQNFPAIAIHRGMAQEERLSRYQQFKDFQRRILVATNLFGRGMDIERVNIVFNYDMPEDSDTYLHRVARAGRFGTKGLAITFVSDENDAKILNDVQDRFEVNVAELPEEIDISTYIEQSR
Chain of DDX39B, Q13838 (Q13838 whole entry): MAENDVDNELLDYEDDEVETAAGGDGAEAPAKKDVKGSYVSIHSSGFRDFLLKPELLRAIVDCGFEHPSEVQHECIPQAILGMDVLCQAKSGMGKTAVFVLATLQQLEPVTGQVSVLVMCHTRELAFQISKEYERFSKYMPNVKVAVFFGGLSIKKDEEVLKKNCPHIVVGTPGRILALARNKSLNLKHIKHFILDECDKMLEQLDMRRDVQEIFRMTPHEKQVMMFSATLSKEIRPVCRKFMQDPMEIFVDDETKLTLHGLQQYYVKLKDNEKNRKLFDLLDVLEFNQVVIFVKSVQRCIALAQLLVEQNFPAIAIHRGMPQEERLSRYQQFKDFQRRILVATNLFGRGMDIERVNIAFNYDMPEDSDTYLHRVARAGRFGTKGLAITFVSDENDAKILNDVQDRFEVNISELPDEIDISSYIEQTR

Row | Substance | cross-linked residues
1 | ARPC3, O15145 | K61 - K46
2 | ARPC1B, O15143 | K49 - K219
3 | ACTR3, P61158 | K348 - K46
4 | ARPC4, P59998 | K44 - K322

biological target: CHTOP (UniProt Q9Y3Y2); experiment: cross-linking mass spectrometry; settings: DSBSO, in cells or nuclear extract, not told apart
Sequence (Q9Y3Y2 whole entry): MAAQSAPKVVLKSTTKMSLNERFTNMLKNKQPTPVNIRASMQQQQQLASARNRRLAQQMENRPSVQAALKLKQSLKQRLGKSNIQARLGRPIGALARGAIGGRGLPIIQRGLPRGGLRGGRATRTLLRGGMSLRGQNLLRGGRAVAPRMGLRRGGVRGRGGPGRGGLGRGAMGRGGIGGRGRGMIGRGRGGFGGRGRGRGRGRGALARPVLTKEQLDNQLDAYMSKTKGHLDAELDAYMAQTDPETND

Row | Substance | cross-linked residues
5 | DDX39A, O00148 | K187 - K226
6 | ERH, P84090 | K90 - K30
7 | DDX39B, Q13838 | K188 - K226
